Experimental data as given in PubChem BioAssay AID602143 (Vanderbilt Specialized Chemistry Center, 2011).
A number with no mark means an inactive call. Calls of active or inactive are those of the source. Cut-off read from the data, not from the text of the source: active = remaining activity below about 50%; inactive = the rest.

Molecular target: Phospholipase D2 (Homo sapiens) (UniProt O14939)
Assay: cellular phospholipase D2 activity inhibition – cell-based, HEK293, single concentration (AID 602143);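 note: tested at 200 nM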
Conditions: HEK293 cellular PLD2 activity, percent of control; stronger effect = lower value

Phospholipase D2 (Homo sapiens), sequence (O14939 whole entry, looked up): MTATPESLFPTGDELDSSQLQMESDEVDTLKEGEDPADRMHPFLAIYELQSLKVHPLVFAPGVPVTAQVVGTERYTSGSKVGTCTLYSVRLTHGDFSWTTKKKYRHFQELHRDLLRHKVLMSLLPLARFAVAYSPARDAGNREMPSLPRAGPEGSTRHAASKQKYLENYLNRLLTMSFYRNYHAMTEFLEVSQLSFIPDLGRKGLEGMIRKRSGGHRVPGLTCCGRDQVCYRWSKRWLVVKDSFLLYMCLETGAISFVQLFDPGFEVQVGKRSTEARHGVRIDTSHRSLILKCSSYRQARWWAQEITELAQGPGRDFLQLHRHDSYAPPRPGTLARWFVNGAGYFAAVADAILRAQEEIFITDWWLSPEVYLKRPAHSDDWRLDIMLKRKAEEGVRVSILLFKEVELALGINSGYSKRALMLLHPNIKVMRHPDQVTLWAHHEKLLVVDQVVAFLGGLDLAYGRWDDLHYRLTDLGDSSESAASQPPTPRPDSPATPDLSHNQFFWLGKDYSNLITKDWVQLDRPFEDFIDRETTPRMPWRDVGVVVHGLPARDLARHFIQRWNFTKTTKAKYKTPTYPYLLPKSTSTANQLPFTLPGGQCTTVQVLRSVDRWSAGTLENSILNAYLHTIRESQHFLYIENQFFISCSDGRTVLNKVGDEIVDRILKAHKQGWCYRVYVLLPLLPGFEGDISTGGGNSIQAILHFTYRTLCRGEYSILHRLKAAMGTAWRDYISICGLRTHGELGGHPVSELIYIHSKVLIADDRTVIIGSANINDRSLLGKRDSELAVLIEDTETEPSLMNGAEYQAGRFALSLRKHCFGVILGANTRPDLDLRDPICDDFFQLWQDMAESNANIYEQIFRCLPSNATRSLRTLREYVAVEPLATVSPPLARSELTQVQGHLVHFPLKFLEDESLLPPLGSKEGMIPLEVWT
Phospholipase D2 (Homo sapiens), sequence (O14939 whole entry, looked up): as above

Compound	remaining activity
O=C(NCCN1CCC2(CC1)C(=O)NCN2c1cccc(F)c1)C(c1ccccc1)c1ccccc1	92.3%
C[C@@H](CN1CCC2(CC1)C(=O)NCN2c1ccc(F)c(F)c1)NC(=O)c1ccc(Cl)cc1	14.9% (active)
CN(CCN1CCC2(CC1)C(=O)NCN2c1ccccc1)C(=O)c1ccc2ccccc2c1	95.2%
O=C(NCCN1CCC2(CC1)C(=O)NCN2c1ccccc1)c1ccc(-c2ccccc2)o1	50.1%
O=C(NCCN1CCC2(CC1)C(=O)NCN2c1ccccc1)C1C[C@H]1c1ccccc1 (stereo not given in full)	98.4%
O=C(C1C[C@H]1c1ccccc1)N1CC(N2CCC(n3c(=O)[nH]c4ccccc43)CC2)C1 (stereo not given in full)	87.7%
CCCCCC(=O)N(CCN1CCC2(CC1)C(=O)NCN2c1cccc(F)c1)C(=O)CCCCC	73.1%
O=C(NCCN1CCC2(CC1)C(=O)NCN2c1ccc(F)c(F)c1)c1cnc2ccccc2c1	26.1% (active)
O=C1c2ccccc2C(=O)N1CCCN1CCC2(CC1)C(=O)NCN2c1ccccc1	81%
Nc1ccc(C(=O)NCCN2CCC3(CC2)C(=O)NCN3c2ccccc2)cc1OC(F)(F)F	97.3%
O=C(NCCN1CCC2(CC1)C(=O)NCN2c1ccccc1)c1cc(Br)c(Br)o1	77.1%
CC(C)(C)C(=O)NCCN1CCC2(CC1)C(=O)NCN2c1cccc(F)c1	74.9%
CC(C)[C@@H](CN1CCC2(CC1)C(=O)NCN2c1ccccc1)NC(=O)c1ccc2ccccc2c1	80.9%
O=C(NCCN1CCC2(CC1)C(=O)NCN2c1cccc(F)c1)C12CC3CC(CC(C3)C1)C2	87.1%
O=C(NCCN1CCC2(CC1)C(=O)NCN2c1ccc(Cl)cc1)c1ccc(F)cc1	58.4%
O=C(CCN1CCC2(CC1)C(=O)NCN2c1ccccc1)Nc1cnc2ccccc2c1	104%
O=C(NCCN1CCC2(CC1)C(=O)NCN2c1cccc(F)c1)c1c(F)cccc1F	88%
O=C(NCCN1CCC2(CC1)C(=O)NCN2c1ccc(Br)cc1)c1ccc(F)cc1	73.2%

Compound	remaining activity
O=C(c1ccc(F)c(F)c1)N1CCC[C@@H]1CN1CCC2(CC1)C(=O)NCN2c1ccccc1	124%
O=C(NCCN1CCC2(CC1)C(=O)NCN2c1ccccc1)c1ccnnc1	101%
O=C(NCCN1CCC2(CC1)C(=O)NCN2c1ccc(F)c(F)c1)c1ccc(Cl)cc1	55.3%
CC(C)[C@@H](CN1CCC2(CC1)C(=O)NCN2c1ccccc1)NC(=O)c1ccc(Cl)cc1	59.4%
O=C(NCCN1CCC2(CC1)C(=O)NCN2c1cccc(F)c1)c1cccc(F)c1	63.4%
O=C(CCc1ccc(F)cc1)NCCN1CCC2(CC1)C(=O)NCN2c1ccccc1	102%
O=C(NCCN1CCC2(CC1)C(=O)NCN2c1ccc(Cl)cc1)c1ccc(Cl)cc1	49% (active)
O=C(NCCN1CCC2(CC1)C(=O)NCN2c1ccc(Cl)cc1)c1ccc2ccccc2c1	54.4%
O=C(C#Cc1ccccc1)NCCN1CCC2(CC1)C(=O)NCN2c1ccccc1	47.9% (active)
O=C(NCCN1CCC2(CC1)C(=O)NCN2c1cccc(F)c1)c1cc2cc(F)ccc2[nH]1	0.401% (active)
O=C(NCCN1CCC2(CC1)C(=O)NCN2c1ccccc1)c1cnc2ccccc2c1	56.6%
O=C(NCCN1CCC2(CC1)C(=O)NCN2c1cccc(F)c1)C1CCCCC1	91%
O=C(NCCN1CCC2(CC1)C(=O)NCN2c1ccccc1)c1cccnn1	88.2%
O=C(NCCN1CCC2(CC1)C(=O)NCN2c1ccccc1)c1cc2cccnc2s1	79.2%
O=C(NCCN1CCC2(CC1)C(=O)NCN2c1cccc(F)c1)c1ccc2c(c1)C(=O)OC2=O	66.5%
O=C(c1ccc2ccccc2c1)N1CC(N2CCC(n3c(=O)[nH]c4ccccc43)CC2)C1	64.3%
O=C(NCCN1CCC2(CC1)C(=O)NCN2c1cccc(Cl)c1)c1cc2cc(F)ccc2[nH]1	40.2% (active)
